Hits are enriched below; roughly 4.8% of the tested compounds scored in any of these assays.
hcDAF12 agonist = H. contortus DAF-12 nuclear receptor activators, primary screen, cell-based, luminescence, HEK293, lit1-tk-luc reporter; HEK293 hcDAF-12 lit1-tk-luc reporter; 0% DMSO, 100% Δ7-dafachronic acid; activation, % at 6.8 µM; 370,000 tested, 1.4% active; AID 652067, 2013;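 active = activation above the mean of all tested compounds plus 3 SD, cut at about 5.5% in these data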;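 note: 100% = response to 3 µM Δ7-dafachronic acid high control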
DAX1 inh-1 = DAX1 (NR0B1) inhibitors on StAR promoter, primary screen, cell-based, luminescence, SF-1 (NR5A1), full-length DAX-1. HEK293T StAR-luciferase reporter, SF-1/DAX-1 repression relief. inhibition, % at 6.8 µM. 370,000 tested, 1.1% active;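 active = inhibition above the mean over all tested compounds plus 3 SD, cut at about 3.6% in these data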;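 note: 0% = DAX-1 cells with DMSO and 100% = cells lacking DAX-1 with DMSO; higher inhibition means more luminescence from relief of DAX-1 repression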
DAX1 inh-2 = DAX1 (NR0B1) inhibitors, primary screen, cell-based, HEK293, Gal4-DAX1, luciferase luminescence; Nuclear receptor subfamily 0 group B member 1 (Homo sapiens), P51843; HEK293 Gal4-DAX1 luciferase reporter; inhibition, % at 6.75 µM; 340,000 tested, 0.99% active;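 active = inhibition above the mean over all tested compounds plus 3 SD, cut at about 4.2% in these data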;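 note: 0% = DAX1-transfected cells with DMSO and 100% = empty-vector control cells with DMSO; inhibition shows as a rise in luminescence from relieved DAX1 repression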
Target sequence (P51843 207-470 limits assumed): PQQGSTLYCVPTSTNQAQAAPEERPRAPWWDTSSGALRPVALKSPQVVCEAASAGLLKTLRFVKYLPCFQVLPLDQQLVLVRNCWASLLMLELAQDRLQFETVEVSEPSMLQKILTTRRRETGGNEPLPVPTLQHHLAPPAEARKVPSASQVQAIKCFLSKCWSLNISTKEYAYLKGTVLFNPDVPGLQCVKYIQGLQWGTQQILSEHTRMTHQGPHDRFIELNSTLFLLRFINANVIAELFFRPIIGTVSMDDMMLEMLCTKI
SMARCA2 activ = SMARCA2 (BRM) function activators, primary screen, cell-based, luminescence, high throughput; 370,000 tested, 1% active; MG213 cells, MMTV-luciferase reporter, dexamethasone, overnight; AID 652017, 2013; activation, % at 9.1 µM; in the data active = activation above about 7.8%;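 note: 0% = vehicle wells and 100% = reference activator wells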
ssDAF12 agonist = S. stercoralis DAF-12 nuclear receptor activators, primary screen, cell-based, luminescence, HEK293, GRIP1 co-expression, lit1-tk-luc; Nuclear hormone receptor DAF-12 (Strongyloides stercoralis); HEK293 ssDAF-12/GRIP1 lit1-tk-luc reporter; % of 3 µM dafachronic acid response; activation, % at 6.8 µM; 370,000 tested, 1% active; AID 652126, 2013;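 active = activation above the mean over all tested compounds plus 3 SD, cut at about 0.9% in these data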;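 note: 0% = DMSO-only wells and 100% = 3 µM delta7-dafachronic acid wells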
hgDAF-12 ag = H. glycines DAF-12 receptor agonists, primary screen, cell-based, luminescence, HEK293, GAL4 fusion, UAS-luciferase; HEK293 GAL4-hgDAF12 UAS-luciferase reporter, agonist luminescence; normalized to butyrate control; activation, % at 6.8 µM; 370,000 tested, 1.8% active;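 active = activation above a cutoff set at the mean of all screened compounds plus 3 SD, cut at about 10% in these data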;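 note: 0% = DMSO wells and 100% = sodium butyrate wells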
Numbers without * were called inactive; . = no result given.

SMILES | hcDAF12 agonist | DAX1 inh-1 | DAX1 inh-2 | SMARCA2 activ | ssDAF12 agonist | hgDAF-12 ag
CC(C)c1ccc(NC(=O)CCNC(=O)N2CC(=O)Nc3ccccc32)cc1 | -1 | 3.9* | 0 | -1 | -1 | 0
CCn1c(=O)c2cc(C(=O)Nc3ccc(OC)cc3OC)sc2c2ccccc21 | -1 | 0 | 4.2* | -3 | -1 | 0
CCN(CC)C(=O)C(C)N(C#N)c1nc(C)cc(C)n1 (centres undefined) | 6.3* | 0 | -2 | -1 | -1 | 2
CC1(S(=O)(=O)O)CC(=O)c2ccccc2C1=O (centres undefined) | 0 | -3 | -2 | -3 | -1 | -3
O=C(CSc1nnnn1C1CCCC1)NCCc1ccccc1 | 0 | 1 | 5.3* | 1 | -1 | 5
O=C(N[C@H](C(=O)O)c1ccccc1)C1CCC(Cn2cnc3ccccc3c2=O)CC1 (some centres undefined) | 2 | 0 | 4.6* | 0 | -1 | 0
Cc1cc(-c2n[nH]c(=S)o2)c(C)n1-c1ccccc1 | 5 | 4.0* | . | 7 | 0 | 7
Cc1ccc(NC(=O)CSc2nnc3ccccn23)c(Cl)c1 | 3 | 3 | 4 | 7.9* | 1 | 8
CCOc1ccc(OCCC(=O)OCC(=O)Nc2cc(S(=O)(=O)N3CCOCC3)ccc2C)cc1 | 1 | 2 | 1 | 6 | -1 | 5
COc1ccccc1N=Nc1[nH]c2ccc(C)cc2c1O | 6 | 0 | 0 | 7.9* | 0 | 8
COc1ccc(-c2cc3nc(C)n(N)c(=O)c3s2)cc1 | -4 | -1 | -9 | -6 | -3 | -9
CCOC(=O)c1ccc(OC)c(OC)c1Cl | -1 | -1 | 5.8* | 7 | -1 | 0
Cc1cc(C(=O)CN2C(=O)C3CC=CCC3C2=O)c(C)n1-c1ccccc1 (centres undefined) | 5 | 2 | 1 | 2 | -1 | 11*
CC(C)(C)c1cc(NC(=O)C2CCCO2)no1 (centres undefined) | 2 | 1 | 1 | 5 | 1.4* | 8
COc1ccc(/C=C2\SC(=O)N(CCNC(=O)CN3C(=O)NC4(CCCC4)C3=O)C2=O)cc1 | 2 | 4.2* | 2 | 0 | 0 | 5
COc1ccccc1NC1CCCCC1NS(=O)(=O)c1ccc(C)cc1 (centres undefined) | -2 | -1 | -1 | -2 | -1 | -1
Cc1ccc(/C=C/C(=O)c2nc3ccccc3[nH]2)cc1 | -3 | -1 | 1 | -1 | -1 | -1
CCc1ccc(NC(=O)CCc2ccc(C)o2)cc1 | -2 | 0 | 1 | -1 | 0 | 1
O=C(CNC(=O)Cc1ccccc1)N=Nc1c(O)[nH]c2ccccc12 | 1 | 0 | 0 | 2 | 0 | 2
Cn1ccnc1SCC(=O)Nc1ccc(Oc2ccccc2)cc1 | -1 | 0 | 0 | 3 | -1 | 8
COc1cc2c(cc1OC)C(C)N(C(=O)c1cc(C)on1)CC2 (centres undefined) | 0 | 3 | 0 | 1 | -1 | -3
O=C(Cn1ncc(N2CCCC2)c(Cl)c1=O)c1ccc(Cl)cc1 | 1 | 2 | 4 | -1 | 1.6* | 4
COc1ccc2cc3cc(C(=O)NCCCN4CCc5ccccc5C4)sc3nc2c1 | 1 | 1 | 1 | 3 | 0 | 5
COCC(C)NC(=O)c1cc2cccc([N+](=O)[O-])c2[nH]1 (centres undefined) | 3 | -1 | 1 | -1 | 0 | 4
C=C(C)CNC(=O)c1ccc2nc(Cc3ccc(OC)cc3)oc2c1 | 3 | 1 | 6.3* | 4 | -1 | 13*
SMILES | hcDAF12 agonist | DAX1 inh-1 | DAX1 inh-2 | SMARCA2 activ | ssDAF12 agonist | hgDAF-12 ag
CCCN1CNc2c(c(=O)[nH]c(=S)n2-c2ccccc2Cl)C1 | -2 | 1 | 1 | -6 | -1 | -4
COc1ccc(NC(=O)CN2CCN(c3ccccc3)CC2)cc1 | 0 | -1 | 0 | 1 | -1 | 12*
COc1ccc(C(c2c(C)n(C)n(-c3ccccc3)c2=O)c2c(C)n(C)n(-c3ccccc3)c2=O)cc1OC | -2 | 0 | 1 | -2 | -1 | 2
O=C(COC(=O)c1ccccc1C(=O)c1ccc(Cl)cc1)NC(c1ccccc1)c1ccccc1 | -1 | 0 | 0 | -2 | 0 | -3
Cc1ccc(NS(=O)(=O)c2cccc(C(=O)NCC3(N(C)C)CCCCC3)c2)cc1 | -1 | 0 | 0 | 1 | -1 | 1
O=C(COc1ccc(Br)cc1Cl)c1ccc[nH]1 | 3 | 0 | 1 | 1 | -1 | 13*
N#C/C(Cn1c[n+](NC(=O)Nc2ccccc2)cn1)=N/O | -1 | 0 | 4.7* | -2 | -1 | 3
O=C(CSc1nnc(CCCN2C(=O)c3cccc4cccc(c34)C2=O)n1-c1ccccc1)N1CCCCC1 | -2 | 0 | -1 | 8.1* | -2 | -1
CCCn1nnc(NC(=O)c2cccc(Cl)c2)n1 | 2 | 0 | 0 | 1 | 0 | 4
O=C(N/C(=C/C=C/c1ccccc1)C(=O)N1CCOCC1)c1ccccc1Cl | 6.0* | 0 | 1 | 2 | 1 | 1
Cc1cc(N2CCC(C)CC2)n2ncc(-c3ccccc3)c2n1 | 0 | 0 | 2 | -3 | -2 | -4
COc1ccc(CCNC(=O)CN2C(=O)C(=O)N(C3CCCC3)C2=O)cc1OC | 0 | 1 | 0 | 1 | 1.3* | 1
CNC(=S)N(CCc1ccc(OC)c(OC)c1)C1CC(=O)N(c2ccccc2)C1=O (centres undefined) | . | . | 5.0* | . | . | .
O=C(Nc1cc(Cl)ccc1Oc1ccccc1)C1=COCCO1 | -1 | -1 | 0 | -2 | -1 | -3
NC(=O)C1CCN(C(=O)c2ccc3nc(N4CCCCC4)sc3c2)CC1 | 1 | 1 | 5.2* | 2 | 0 | 7
CC(=O)c1c(C)[nH]c(C(=O)Nc2nccs2)c1C | 1 | 0 | 0 | 4 | -1 | 12*
Cc1nn2cc(-c3ncc(C(F)(F)F)cc3Cl)cnc2c1Br | 3 | 2 | . | 4 | 0 | 13*
O=C(Nc1nc2ccc(F)cc2s1)Oc1ccccc1 | 6.5* | 0 | 0 | 0 | 0 | 2
Clc1nnc(NN=C2CCCC2)c2ccccc12 | 4 | 0 | 4 | -3 | 1.3* | 4
COc1ccc2c(c1)c[n+](C)c1c3cc(OC)c(OC)cc3ccc21 | -4 | -4 | . | 4 | -2 | 8
O=C(Cc1ccccc1)NCC1CCCO1 (centres undefined) | -1 | 0 | 0 | 2 | -1 | 0
O=C1NC[C@H](CCCCN2C[C@H](Cc3ccccc3)N(CC3CCCCC3)C(=O)C2=O)N(CCC2CCCCC2)C1=O | -1 | 0 | . | -2 | 1.4* | 1

Source: PubChem
